Data on 14 compounds can be found in PubChem BioAssay (NCI).

Each structure is given as a SMILES string. Compounds without any hit were thinned out: in the full panel of roughly 83,000, 20% have a hit.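 Cell lines were cultured in 96-well plates, exposed to a single compound concentration, and assessed for percent growth 48 hours later.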 A number with no mark means an inactive call. The source made the active and inactive calls. How the source made its calls: active means growth percent below 10; inactive means the rest.

Among the test systems are SK-MEL-2 melanoma; EKVX NSCLC; SN12C renal; UO-31 renal; TK-10 renal; ACHN renal; CAKI-1 renal; A498 renal; CCRF-CEM leukemia; MOLT-4 leukemia.
What all share (assay): NCI-60 one-dose screen, 48 h (100 = growth as untreated, 0 = no growth, -100 = all killed)
Common to all, as to conditions: 10 µM unless noted

Regarding `Clc1cccc(/C=N/Nc2nc(N/N=C/c3cccc(Cl)c3)nc(N3CCCCC3)n2)c1`, the growth in the experiment on SK-MEL-2 melanoma is 86.1%; in the experiment with EKVX NSCLC it was 78.4%; in the experiment on SN12C renal it was 92.4%; in the experiment on UO-31 renal it was 76.7%; in the experiment on TK-10 renal, 106%; with ACHN renal, 101%. The growth with CAKI-1 renal was 92.4%; in the experiment with A498 renal, 92.2%; with CCRF-CEM leukemia it was 75%; in the experiment with MOLT-4 leukemia it was 68.7%.

Regarding `CN(C)CC(=O)Nc1nc(-c2cccc(NS(=O)(=O)c3cccc4c(N(C)C)cccc34)c2)cs1`, the growth is 94.1% in the experiment on SK-MEL-2 melanoma; 68.9% in the experiment with EKVX NSCLC; 75.3% in the experiment on SN12C renal; 70.4% with UO-31 renal; 107% in the experiment on TK-10 renal; 88.2% in the experiment with ACHN renal. Also, the growth is 78.8% with CAKI-1 renal, 101% with A498 renal, 83.7% in the experiment with CCRF-CEM leukemia and 80.4% with MOLT-4 leukemia.

Consider `Fc1ccc2nc(-c3cnn4cccnc34)sc2c1`, for which the growth is 119% with SK-MEL-2 melanoma; 61.8% in the experiment with EKVX NSCLC; 90.2% in the experiment on SN12C renal; 46.8% with UO-31 renal; 123% with TK-10 renal; 78.9% in the experiment on ACHN renal. For the same compound, the growth in the experiment with CAKI-1 renal was 68.9%; with A498 renal, 89.7%; in the experiment on CCRF-CEM leukemia it was 102%; with MOLT-4 leukemia, 80.3%.

`COc1ccc([C@H]2C(=O)N(c3cc(OC)c(OC)c(OC)c3)[C@@H]2c2ccc(OC)c(O)c2)cc1`: the growth with SK-MEL-2 melanoma was 9.11% (active); in the experiment on EKVX NSCLC it was 46.1%; in the experiment with SN12C renal, 30.4%; with UO-31 renal it was 26.9%; in the experiment with TK-10 renal, 110%; in the experiment with ACHN renal, 28.4%. In addition, the growth was 24.5% in the experiment on CAKI-1 renal, -29.9% (active) with A498 renal, 18.9% in the experiment with CCRF-CEM leukemia and 13.4% in the experiment on MOLT-4 leukemia.

As for `O=C(CCCCCCNC(=O)C(O)(O)C(F)(F)F)Nc1ccc(-c2ccccc2)cc1`, the growth is -37.4% (active) in the experiment on SK-MEL-2 melanoma; 34.2% in the experiment on EKVX NSCLC; 14.6% in the experiment with SN12C renal; -1.11% (active) with UO-31 renal; 5.83% (active) with TK-10 renal; -18.3% (active) with ACHN renal. Besides, the growth in the experiment on CAKI-1 renal was 2.61% (active); with A498 renal, -7.85% (active); in the experiment with CCRF-CEM leukemia, 23.6%; in the experiment on MOLT-4 leukemia it was 14.1%.

Regarding `O=C(CCCCCCN1CC(=O)N2[C@@H](c3ccccc3Br)c3[nH]c4ccccc4c3C[C@H]2C1=O)NO`, the growth in the experiment on SK-MEL-2 melanoma is 39.3%; in the experiment on EKVX NSCLC, 62.5%; in the experiment on SN12C renal, 66.3%; in the experiment with UO-31 renal, 58.4%; in the experiment on TK-10 renal it was 28.7%; with ACHN renal it was 70.2%. In addition, the growth in the experiment on CAKI-1 renal was 42.2%; in the experiment on A498 renal, 74.7%; in the experiment with CCRF-CEM leukemia, 17.7%; in the experiment on MOLT-4 leukemia, 6.43% (active).

Take `O=c1c2cc(-c3ccc(F)cc3F)ccc2n(Nc2ccccc2)c(=O)n1-c1cccc(C(F)(F)F)c1`: the growth in the experiment with SK-MEL-2 melanoma is -11.2% (active); in the experiment with EKVX NSCLC, 6.49% (active); in the experiment with SN12C renal it was 3.98% (active); with UO-31 renal it was 4.59% (active); in the experiment with TK-10 renal it was 11.3%; in the experiment with ACHN renal, 2.25% (active). For the same compound, the growth with CAKI-1 renal was -10.6% (active); with A498 renal, -18.1% (active); with CCRF-CEM leukemia, 15.5%; with MOLT-4 leukemia, 6.73% (active).

`COc1ccc(Cn2cc(C#N)c(N)c2C(C)=O)cc1`: the growth is 106% with SK-MEL-2 melanoma; 104% in the experiment on EKVX NSCLC; 89.8% in the experiment on SN12C renal; 95.9% in the experiment with UO-31 renal; 99.8% in the experiment with TK-10 renal; 103% in the experiment with ACHN renal. Further, the growth in the experiment with CAKI-1 renal was 93.6%; in the experiment on A498 renal, 83.9%; in the experiment with CCRF-CEM leukemia it was 94.7%; in the experiment with MOLT-4 leukemia it was 101%.

As to `O=c1c2cc(-c3ccc(F)cc3F)ccc2n(O)c(=O)n1-c1cccc(C(F)(F)F)c1`, the growth in the experiment on SK-MEL-2 melanoma is -34.3% (active); in the experiment on EKVX NSCLC it was 4.46% (active); in the experiment with SN12C renal, 0.105% (active); with UO-31 renal, 8% (active); in the experiment with TK-10 renal, 1.66% (active); in the experiment with ACHN renal it was 0.899% (active). The growth with CAKI-1 renal is -16.4% (active); in the experiment with A498 renal, -22.4% (active); in the experiment with CCRF-CEM leukemia, 15.2%; in the experiment with MOLT-4 leukemia it was 0.581% (active).

On to `CCCCN1C(=O)/C(=c2\sc3n(c2=O)C2C(NN=3)N(CC)C(=O)N2CC)c2cc(C)ccc21` (stereo not given), for which the growth with SK-MEL-2 melanoma was 113%; with EKVX NSCLC it was 85.2%; in the experiment with SN12C renal, 97.9%; with UO-31 renal, 75%; in the experiment with TK-10 renal, 117%; in the experiment with ACHN renal it was 95.1%. Besides, the growth in the experiment on CAKI-1 renal was 58.1%; in the experiment on A498 renal it was 96%; in the experiment on CCRF-CEM leukemia, 94.7%; in the experiment with MOLT-4 leukemia, 91.8%.

In the case of `Cc1ccc(NC(=O)Nc2nc3ccc([N+](=O)[O-])cc3s2)cc1`, the growth in the experiment with SK-MEL-2 melanoma is -15.2% (active); in the experiment with EKVX NSCLC it was 4.01% (active); in the experiment on SN12C renal, 3.41% (active); in the experiment with UO-31 renal it was 6.85% (active); in the experiment on TK-10 renal, 4.02% (active); in the experiment with ACHN renal, 1.63% (active). Besides, the growth with CAKI-1 renal is -23.2% (active); in the experiment with A498 renal it was -34.8% (active); in the experiment on CCRF-CEM leukemia, 14.2%; in the experiment on MOLT-4 leukemia, 17.2%.

As for `C/C(=C(/C)C1CC1CCNC1CCC(NC(=O)OC(C)(C)C)CC1)c1ccccc1` (stereo not given), the growth in the experiment on SK-MEL-2 melanoma is 95.9%; with EKVX NSCLC, 73.7%; in the experiment with SN12C renal, 76.2%; with UO-31 renal, 63.8%; in the experiment on TK-10 renal, 108%; with ACHN renal it was 87.1%. In addition, the growth is 53.6% in the experiment with CAKI-1 renal, 78% with A498 renal, 54% with CCRF-CEM leukemia and 61.9% with MOLT-4 leukemia.

For `Cc1ccc(Nc2nc(SC(C)C)nc(-c3ccccc3)c2C#N)cc1`, the growth with SK-MEL-2 melanoma is 112%; in the experiment on EKVX NSCLC it was 81.7%; in the experiment with SN12C renal it was 95.8%; in the experiment on UO-31 renal, 88.4%; in the experiment on TK-10 renal it was 82.1%; with ACHN renal, 88.4%. For the same compound, the growth with CAKI-1 renal is 75.8%; in the experiment with A498 renal it was 62.3%; in the experiment on CCRF-CEM leukemia it was 81.7%; in the experiment with MOLT-4 leukemia it was 100%.

For the compound `CNC(=O)c1cc(N2CCc3cc(NC(=O)Nc4ccc(N5CCN(C)CC5)c(C(F)(F)F)c4)ccc32)ccn1`, the growth in the experiment with SK-MEL-2 melanoma is 99.4%; in the experiment with EKVX NSCLC, 82.3%; in the experiment on SN12C renal, 100%; in the experiment with UO-31 renal, 88.7%; with TK-10 renal, 134%; with ACHN renal, 85.6%. Besides, the growth was 79.9% in the experiment with CAKI-1 renal, 76.9% in the experiment on A498 renal, 5.44% (active) in the experiment with CCRF-CEM leukemia and 17.3% in the experiment on MOLT-4 leukemia.
